The entries come from a sample that favours hits as a whole.
ST2 inh: inhibitors of human ST2 (IL1RL1) binding to IL-33, primary screen, biochemical, AlphaLISA; Interleukin-1 receptor-like 1 (Homo sapiens), Q01638; actives 2.3% (n = 78,000); AlphaLISA ST2-Fc/biotin-IL-33 interaction, 1 h; inhibition, % for hits at 17 µM; in the data active means inhibition above about 30%
Target sequence (Q01638 whole entry, looked up): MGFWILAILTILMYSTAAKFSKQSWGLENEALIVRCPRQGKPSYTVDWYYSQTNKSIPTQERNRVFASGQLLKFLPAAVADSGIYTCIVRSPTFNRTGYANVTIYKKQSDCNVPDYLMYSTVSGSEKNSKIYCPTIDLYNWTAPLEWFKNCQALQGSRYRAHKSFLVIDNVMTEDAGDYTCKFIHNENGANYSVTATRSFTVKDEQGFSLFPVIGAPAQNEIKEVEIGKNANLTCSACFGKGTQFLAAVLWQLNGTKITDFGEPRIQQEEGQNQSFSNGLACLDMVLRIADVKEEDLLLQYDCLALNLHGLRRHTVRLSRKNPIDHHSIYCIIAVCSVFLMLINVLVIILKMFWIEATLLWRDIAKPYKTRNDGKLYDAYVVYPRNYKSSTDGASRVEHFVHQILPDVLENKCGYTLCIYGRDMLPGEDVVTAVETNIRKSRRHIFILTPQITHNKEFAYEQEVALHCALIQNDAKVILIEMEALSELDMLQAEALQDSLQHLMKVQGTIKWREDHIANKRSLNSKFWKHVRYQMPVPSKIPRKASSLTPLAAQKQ
* marks the source's active call; other numbers are inactive results; i = inactive.

SMILES | ST2 inh
CC1(C)CC(=O)C2=C(C1)NC1=C(C(=O)CC(C)(C)C1)C2c1ccc(OCc2ccccc2)cc1 | i
NCC1CN(C(=O)C(=O)NC2CCCC2)CCO1 (configuration not stated) | i
CCc1nc2oc(C(=O)c3ccc(Cl)cc3)c(N)c2c2c1COC(C)(C)C2 | i
COc1ccc(Cl)cc1C(=O)Nc1cccc(-c2nc3ncccc3o2)c1 | i
COc1cccc(N2CCN(C(=O)c3cnn4c(C(F)(F)F)cc(-c5ccco5)nc34)CC2)c1 | i
Cc1cccc(C)c1NC(=O)CSc1nnc(-c2ccccc2)c(-c2ccccc2)n1 | i
Cn1c(=O)cc2c3c(c(Br)ccc31)C(=O)c1ccccc1-2 | i
CC(C)(C)C1CCc2onc(C(=O)Nc3cc(Cl)ccc3O)c2C1 (configuration not stated) | i
Nc1cccc(-c2cccc(C(=O)O)c2)n1 | i
O=[N+]([O-])c1cc(C=Nc2ccc3c(c2)OCCO3)ccc1Br | i
O=C1c2[nH]nc(-c3ccccc3)c2C(c2ccccc2[N+](=O)[O-])N1c1ccccc1 (configuration not stated) | i
CC(C)(C)N1C(=O)c2ccc(S(=O)(=O)c3ccc4c(c3)C(=O)N(C(C)(C)C)C4=O)cc2C1=O | 30.0%*
Cc1cccc(/C=C2\NC(=O)N(Cc3ccc(Cl)cc3)C2=O)c1 | i
COCCN[C@H]1[C@@H]2OC[C@@H](O2)[C@@H](NCc2ccc(-c3ccccc3)cc2)[C@@H]1O | 36.0%*
CCOc1cc(C=C2C(=O)c3ccccc3C2=O)ccc1OC(C)C(=O)O (configuration not stated) | i
N#Cc1cccc(CN2C[C@H](O)C[C@H]2c2nc(-c3ccc(C(F)(F)F)cc3)no2)c1 | i
COc1cc(/C=C/c2c([N+](=O)[O-])c(=O)n(C)c(=O)n2C)ccc1OCc1ccccc1 | i
Cc1nn(-c2ccccc2)c2c1C(c1ccc([N+](=O)[O-])o1)C(C#N)=C(N)O2 (configuration not stated) | 39.0%*
COC(=O)[C@@H]1C[C@@H](N(C)C)CN1C(=O)CCc1cc(Cl)no1 | i
COc1ccc(C2C(C(=O)Nc3ccc(F)c(Cl)c3)CC(=O)N2c2ccc(OC)cc2)cc1 (configuration not stated) | i
Cc1ccc(C(=O)Cn2c(C)csc2=Nc2ccccc2)cc1 | 41.0%*
Cc1ccc2nc(-c3ccc(C)o3)c(Nc3ccccc3)n2c1 | i
CSC1=N/C(=C\c2cc(Br)ccc2OCC(=O)O)C(=O)S1 | i
O=C(COc1ccccc1)Nc1nc(-c2ccccc2)cs1 | i
NS(=O)(=O)c1ccc(NC(=O)c2ccccc2)cc1 | i
SMILES | ST2 inh
O=c1[nH]c(Nc2cccc(F)c2)nnc1Cc1ccc(Cl)cc1 | i
COc1ccc(-c2cn3ccccc3n2)cc1F | i
O=C1CCc2nc3sc4c(c3c(=O)n2N1)CCCC4 | i
N#Cc1ccccc1N=Cc1cc2c(cc1[N+](=O)[O-])OCO2 | i
CCOc1ccc(-c2nc3s/c(=C\c4ccc(OC)cc4)c(=O)n3n2)cc1 | i
O=C(O)c1cccc(NS(=O)(=O)c2cccc(C(=O)Nc3ccccc3)c2)c1 | i
CC1CC(C)CN(CCCNC(=O)Cc2c(C(=O)O)[nH]c3ccc(Cl)cc23)C1 (configuration not stated) | i
Cc1ccc([N+](=O)[O-])cc1N1C(=O)/C(=C\c2ccccc2)N=C1c1ccccc1 | 40.0%*
CC(=O)c1cccc(NC(=O)c2ccc(C)cc2Cl)c1 | i
CCC1CN(Cc2noc(C)n2)CCC(=O)N1Cc1ccccc1 (configuration not stated) | i
COCC(=O)Nc1c(C)cc(C)cc1C | i
CC1=NN(c2ccc(C(=O)O)cc2)C(=O)/C1=C\c1ccc(Br)cc1 | i
CCOC(=O)C1=C(C)Nc2nc(SCc3ccccc3)nn2C1c1ccc(OC)c(OC)c1 (configuration not stated) | i
COc1ccc2c(=O)c(-c3ccc4c(c3)OCCCO4)coc2c1 | i
Cc1ccc(N=Cc2cc(Br)cc(Cl)c2O)c(O)c1 | i
Nc1ccc(Oc2ccc(N)c(N)c2)cc1 | 44.0%*
CN(C)S(=O)(=O)c1cc([N+](=O)[O-])ccc1N1CCCCCC1 | i
COc1ccc(C(=O)Nc2ccc3nn(-c4ccc(Cl)cc4)nc3c2)cc1 | 37.0%*
Cc1cccc(N2CCN(S(=O)(=O)c3cccc4cccnc34)CC2C)c1 (configuration not stated) | i
O=C1C2C3C=CC(C4CC34)C2C(=O)N1c1cccc(Cl)c1 (configuration not stated) | i
C[C@H]1[C@@H]2[C@@H](O)C([C@H](C)C(=O)NCCN3CCOCC3)CC[C@@]2(C)CC[C@@H]1NC(=O)C1CCCCC1 (some centres not stated) | 32.0%*
COC(=O)[C@@H](Cc1cccnc1)NC(=O)[C@H]1CN(C(C)=O)CCN1C(=O)c1cccs1 | i
CCn1cnc2sc(C(=O)N3CCC4(CC3)OCCO4)c(C)c2c1=O | i
Cc1cc(C)c2c(n1)sc1c(=O)n(CC(=O)c3ccccc3)nnc12 | i
CCOc1ccc(/C=C2\N=C(c3cccc(C)c3)OC2=O)cc1 | i
SMILES | ST2 inh
CC(C)CN(CC(C)C)C(=O)C1CC2CCC1C2 (configuration not stated) | i
O=C(Nc1cccc(Cl)c1)C(O)c1ccccc1 (configuration not stated) | i
O=C(NC1C2CC3CC(C2)CC1C3)C1CCC(=O)N(Cc2ccccc2F)C1 (configuration not stated) | i
COc1ccc(/C=C2/SC(=O)N(CCC(=O)Nc3ccccc3Br)C2=O)cc1 | i
O=C1C[C@@H]2CCN(Cc3ccccc3)C[C@@H]2CCN1C1CCCCC1 | 76.0%*
CC(Cc1cn(CCN(C)S(C)(=O)=O)nn1)c1ccccc1 (configuration not stated) | i
O=C1NC(=Nc2ccccc2)c2c1cccc2[N+](=O)[O-] | i
O=C(Nc1cc(-c2nc3ccccc3s2)ccc1Cl)c1ccco1 | 39.0%*
Cc1ccc(-c2noc(CCC(=O)Nc3nc4ccccc4s3)n2)cc1 | i
O=C(Nc1ccc(Br)cn1)c1cccnc1 | i
O=C1c2ccccc2C(=O)N1c1ccc(N2C(=O)C3C4CCC(C4)C3C2=O)cc1 (configuration not stated) | i
COc1c(C)c2c(c(O)c1C/C=C(\C)C(O)CC(=O)O)C(=O)OC2 (configuration not stated) | i
O=C(Cc1cccs1)N1CCc2c(c(C(=O)N3CCOCC3)nn2CCCc2ccccc2)C1 | i
CCCOc1ccccc1C1CC(=O)C2=C(C1)Nc1ccccc1NC2c1ccc(OC)cc1 (configuration not stated) | i
O=C(O)c1ccc(C(=O)O)c(-c2ccccc2)c1 | i
CC[C@H]1CN(C(=O)c2ccc(C)cc2C)CC[C@@]1(C)O | 31.0%*
CSc1nc2c(sc3ccccc32)c(=O)n1CCCC(=O)NC1CCCCC1 | i
COc1ccc(NC(=O)c2ccccc2Br)cc1 | i
CC(C)C1CC(C)(c2csc(N)n2)OC1=O (configuration not stated) | i
CCC(SC1=Nc2ccccc2C2=NC(C(C)CC)C(=O)N12)C(=O)NCc1cccnc1 (configuration not stated) | i
COc1ccc(/C=C2/OC(=O)c3c2cc(C)[nH]c3=O)cc1OC | i
Cc1ccc(-n2c(CN(C)S(C)(=O)=O)n[nH]c2=O)cc1C | i
O=C1[C@@H]2C3c4ccccc4C(Br)(c4ccccc43)[C@@H]2C(=O)N1c1ccc([N+](=O)[O-])cc1 | 34.0%*
COc1ccccc1/C=C/C1=NC(=C\c2cc(Br)cs2)/C(=O)O1 | i
CCN(CCCNC(=O)c1cn(CC(C)C)c(=O)c2c1c1ccccc1n2C)c1ccccc1 | i

Bioassay records deposited in PubChem by Paczesny and Yang Labs, IUPUI and University of Michigan.
